Sampled rows, rich in hits. Any-hit rate of the full collection: about 3.6%.
IL1B cytotox – HUVEC cytotoxicity counter-screen, IL-1B stimulated; HUVEC cell count loss, Hoechst imaging; cell count reduction, % at 2 µM; 0.41% of 94,000 active; AID 845;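 active = cell count reduction more than 3 SD above the screen-wide mean, cut at about 70% in these data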;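 also: normalized per plate to untreated control cells as the no-loss baseline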
ERa coact pot – ER-alpha (human) coactivator binding potentiation; TR-FRET ERalpha-LBD/SRC-Cy5 coactivator binding, 2 h; 100 = basal binding, no effect; coactivator binding (% of control), % at 25.6 µM; P03372; 1.3% of 86,000 active; in the data active = activity above about 200%;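 also: binding measured in presence of low estradiol as agonist stimulus; 0% = peptide alone without receptor and 100% = receptor with peptide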
NFkB transloc inh – blocks IL-1B driven NFkB nuclear translocation in HUVEC cells; HUVEC IL-1B NFkB p65 nuclear translocation imaging; inhibition, % at 2 µM; 0.43% of 94,000 active; AID 796;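 active = inhibition above about 30% together with a positive call from visual inspection of the well image, limit read from the data; inconclusive = inhibition above a set limit but visual check negative; inactive = inhibition not above a set limit, visual check negative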;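 also: nuclear over cytoplasmic p65 intensity ratio measured by imaging; 0% = IL-1B stimulated DMSO wells and 100% = unstimulated DMSO wells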
ERa coact inh – blocks coactivator binding to human estrogen receptor alpha; inhibition, % at 25.6 µM; 1.7% of 86,000 active; P03372; TR-FRET ER-alpha LBD / SRC-1 peptide, estradiol-bound; AID 629; in the data active = inhibition above about 50%;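 also: 0% = receptor plus peptide control and 100% = peptide only without receptor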
ERb coact inh – ER-beta (human) coactivator binding inhibition | AID 633 | Q92731 | inhibition, % at 25.6 µM | TR-FRET ER-beta LBD / SRC1-Cy5 peptide binding; receptor agonist-loaded with 1 µM estradiol | 1.3% of 86,000 active;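 active = compounds whose percent inhibition of the receptor-coactivator binding signal exceeds about 50% in the single-dose screen, limit read from the data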;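 also: 0% = receptor plus peptide wells without compound and 100% = peptide-only wells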
Target sequence (Q92731 whole entry, looked up, the tested form may be a part): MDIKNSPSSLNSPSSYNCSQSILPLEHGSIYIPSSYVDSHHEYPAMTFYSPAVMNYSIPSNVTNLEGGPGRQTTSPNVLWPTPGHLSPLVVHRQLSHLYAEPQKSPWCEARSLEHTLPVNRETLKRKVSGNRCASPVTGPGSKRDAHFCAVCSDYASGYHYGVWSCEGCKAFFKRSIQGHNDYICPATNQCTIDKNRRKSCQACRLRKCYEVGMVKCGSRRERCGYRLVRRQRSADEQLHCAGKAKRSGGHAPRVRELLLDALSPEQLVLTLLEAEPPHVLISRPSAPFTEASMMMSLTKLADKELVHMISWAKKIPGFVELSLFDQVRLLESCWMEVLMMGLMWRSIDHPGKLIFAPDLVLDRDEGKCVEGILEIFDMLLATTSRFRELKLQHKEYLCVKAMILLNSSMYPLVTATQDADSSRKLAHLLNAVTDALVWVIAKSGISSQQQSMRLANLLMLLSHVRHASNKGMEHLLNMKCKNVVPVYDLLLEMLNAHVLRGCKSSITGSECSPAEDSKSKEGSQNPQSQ
IL1B NFkB pot – enhances IL-1B driven NFkB nuclear translocation; HUVEC IL-1B NFkB p65 nuclear translocation imaging; activation, % at 2 µM; 0.3% of 94,000 active;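 active = activation above 40%, about the mean plus 3 SD, also judged a hit on visual image review; inconclusive = activation above 40% but not a hit on visual review; inactive = activation not above 40% and no visual hit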;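 also: percent activation is computed from the nuclear over cytoplasmic p65 intensity ratio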
Numbers without * were called inactive; ? = inconclusive; . = no result shown; [ ] = another dose, or the depositor's remark.

SMILES | IL1B cytotox | ERa coact pot | NFkB transloc inh | ERa coact inh | ERb coact inh | IL1B NFkB pot
CC(C)OC(=O)CSc1nnc(-c2ccncc2)n1N | 4.0 | 110.7 | 5.3 | 18.4 | 7.5 | -5.3
Cc1cccc(-n2nnnc2SCC(=O)c2cc(C)n(Cc3ccco3)c2C)c1 | -5.8 | 49.3 | -4.8 | 88.7*[fluorescence artefact?] | 46.8 | 4.8
Cc1cc(F)ccc1NCc1cccnc1 | 11.7 | 96.0 | 3.0 | -2.4 | -2.4 | -3.0
CC(NC(=O)CCC1COc2ccccc2O1)c1ccccc1 (stereo unspecified) | 2.5 | 104.5 | -7.0 | -4.0 | -6.7 | 7.0
CC1(C)CC(=O)C2=C(C1)Oc1nc3ccccc3cc1C2C(C#N)C#N (stereo unspecified) | -18.8 | 112.7 | -0.9 | -17.6 | -4.0 | 0.9
COc1ccccc1OCC(=O)Nc1nc(-c2ccc(S(=O)(=O)N3CCOCC3)cc2)cs1 | 42.4 | 216.9*[fluorescence artefact?] | 7.7 | 27.1 | 14.9 | -7.7
CN1CCc2c(sc3c2c(=O)n(-c2ccccc2)c2nnc(SCc4ccc(Cl)cc4)n32)C1 | 9.1 | 313.5* | 4.9 | 30.7 | 11.8 | -4.9
Cc1cc2cc(CNC(=O)c3ccc(S(=O)(=O)N4CCCC4)cc3)ccc2n1C | 0.8 | 293.0*[fluorescence artefact?] | 11.1 | 21.0 | 31.7 | -11.1
N/C(Cc1ccc([N+](=O)[O-])cc1)=N\OC(=O)c1ccc2ccccc2c1 | -11.7 | 119.5 | 4.3 | 50.2* | 19.7 | -4.3
C[C@]12CC[C@@H]3c4ccc(O[C@@H]5O[C@H](C(=O)O)[C@@H](O)[C@H](O)[C@H]5O)cc4CC[C@H]3[C@@H]1C[C@@H](O)[C@@H]2O | . | 429.1* | . | -8.4 | 9.9 | .
COc1ccc(N2C(=O)CCC2=O)cc1 | 3.6 | 44.8 | 3.1 | 52.3*[fluorescence artefact?] | 42.8 | -3.1
CSc1nc2ccccc2n1Cc1cccc(F)c1 | -112.8 | 92.8 | -25.0 | 1.9 | 74.9*[fluorescence artefact?] | 25.0
CN1C(=O)CSc2ccc(NC(=O)N3CCC(N4CCCCC4)CC3)cc21 | -2.0 | 52.7 | -11.8 | 57.8* | 51.3* | 11.8
C=CCn1c(SCC(=O)Nc2cc(C)on2)nc2sc3c(c2c1=O)CCCC3 | -12.2 | . | 23.2 | . | . | -23.2
CC(C(=O)Nc1nc2ccccc2[nH]1)N1C(=O)C2CC=CCC2C1=O (stereo unspecified) | -19.9 | 118.7 | 13.6 | -8.8 | 4.9 | -13.6
O=C(Nc1cccc(-c2cn3cccnc3n2)c1)c1ccco1 | 8.4 | 94.9 | 0.3 | -5.7 | 4.8 | -0.3
CCCCc1cc2c(c(NC(=O)CC)n1)c(=O)oc1ccccc12 | -31.6 | 120.6 | -10.7 | 61.8*[fluorescence artefact?] | 40.0 | 10.7
COc1cc(/C=N/n2cnnc2)ccc1OCCSc1ccc(C)cc1 | -23.6 | . | 5.8 | . | . | -5.8
O=C(O)c1cccc(Nc2nc(N3CCOCC3)nc(N3CCOCC3)n2)c1 | -45.6 | 625.7*[fluorescence artefact?] | -5.1 | -4.4 | -5.6 | 5.1
COc1cc(NC(=O)Cn2nc(C(F)(F)F)c3c2CCCC3)cc(OC)c1OC | 70.6* | 115.5 | -15.9 | 7.8 | 4.5 | 15.9
CC1(C)CCCN(C(=O)c2coc(=O)c(Br)c2)C1 | -33.3 | 14.4 | 1.4 | 90.3*[fluorescence artefact?] | 83.4* | -1.4
O=C(Cn1c(=O)oc2cc(S(=O)(=O)N3CCCC3)ccc21)NC1CCCc2ccccc21 (stereo unspecified) | . | 36.1 | . | 88.8*[fluorescence artefact?] | 66.6*[fluorescence artefact?] | .
Cc1cccc(NC(=O)C2CCN(c3nccc(C)n3)CC2)c1 | -25.4 | 95.8 | -4.0 | -0.8 | -3.5 | 4.0
O=C(COC(=O)c1cc(S(=O)(=O)N2CCOCC2)ccc1Cl)Nc1ccc2c(c1)OCO2 | . | 97.1 | . | 23.1 | 18.3 | .
O=C(Cn1c(=O)oc2cc(S(=O)(=O)N3CCCCCC3)ccc21)NC1CCCCCCC1 | -3.9 | 201.7* | 12.1 | 36.0 | 24.5 | -12.1
SMILES | IL1B cytotox | ERa coact pot | NFkB transloc inh | ERa coact inh | ERb coact inh | IL1B NFkB pot
CN(C)c1ccc(NC(=O)c2cc3c(=O)n4ccccc4nc3n2C)cc1 | 9.1 | 22.6 | -15.2 | 100.2*[fluorescence artefact?] | 93.1*[fluorescence artefact?] | 15.2
O=C(Nc1nc(-c2ccco2)c(-c2ccco2)s1)C1CC(=O)N(c2ccc3c(c2)OCCO3)C1 (stereo unspecified) | . | 121.6 | . | 47.4 | 70.5*[fluorescence artefact?] | .
COc1ccc(CNC(=O)C2CCN(S(=O)(=O)c3cc(OC)ccc3OC)CC2)cc1 | -5.0 | 104.5 | -28.5 | -2.9 | -0.5 | 28.5
O=C1c2ccccc2C2NC(=O)C3(CCCCC3)N12 (stereo unspecified) | . | 109.7 | . | 0.3 | 0.5 | .
CN(C)c1ccc(-c2nnc(-c3ccc(S(=O)(=O)C(F)F)cc3)o2)cc1 | -51.0 | 241.1* | -8.8 | 54.6*[fluorescence artefact?] | 23.7 | 8.8
Cc1ccc2nc(NC(=O)CSCc3ccccc3)sc2c1 | -3.2 | 106.7 | 12.9 | -1.6 | 85.0*[fluorescence artefact?] | -12.9
Cc1cc(C)n(C(=O)c2cccc(S(=O)(=O)N3CCOCC3)c2)n1 | -4.8 | 75.0 | -1.9 | 8.5 | -1.3 | 1.9
Cc1ccc2cc3cc(C(=O)NCCCN4CCc5ccccc5C4)oc3nc2c1 | -0.6 | 87.7 | -0.8 | 1.7 | 6.4 | 0.8
COC(=O)c1ccc(COC(=O)c2ccc(S(=O)(=O)N3CCC(C)CC3)cc2)o1 | -5.4 | 730.0* | -0.2 | 18.7 | 7.0 | 0.2
O=C(Nc1cccc(Cl)c1)Nc1ccc2c(c1)OCO2 | -39.1 | 111.9 | -0.9 | 9.3 | 2.0 | 0.9
CC(C)=CC1C=C(C)C(C)C2C(=O)NNC(=O)C12 (stereo unspecified) | . | 96.6 | . | -6.7 | 25.6 | .
COc1nnc(-c2ccc(C)c(S(=O)(=O)NCCO)c2)c2ccccc12 | -35.9 | 76.7 | -6.5 | 57.7* | 63.8*[fluorescence artefact?] | 6.5
COc1ccc(N(C(=O)c2ccc(Cl)cc2)C2=CC3CCC(C2)N3C)cc1 (stereo unspecified) | -3.9 | 100.2 | -13.7 | 1.8 | -0.6 | 13.7
COc1ccc(-n2nnc3c(SCC(=O)N4CCN(c5ccccc5)CC4)ncnc32)cc1 | . | 109.1 | . | -30.6 | -31.9 | .
O=C(COC(=O)c1ccc(S(=O)(=O)N2CCOCC2)cc1)Nc1nc(-c2ccccc2)cs1 | -16.8 | 139.4 | -8.3 | 25.8 | 35.5 | 8.3
CN(C)C(CNC(=O)NC1CCCCC1)c1cccnc1 (stereo unspecified) | . | 126.0 | . | 0.3 | -12.5 | .
CCc1ccc(NC(=O)Cn2nc(C(F)(F)F)c3c2CCC3)cc1 | -2.4 | 93.0 | -9.3 | -7.0 | -13.8 | 9.3
Brc1ccc(-c2nnc3n2C2(CCCC2)Cc2ccccc2-3)o1 | -33.9 | 166.6 | -3.0 | 1.3 | 7.2 | 3.0
COc1ccc(C(=O)CSc2nc(N)nc(SC)c2C#N)cc1 | -21.6 | 480.3*[fluorescence artefact?] | -14.7 | 21.1 | 22.8 | 14.7
c1coc(CNc2nc3nonc3nc2NCc2ccco2)c1 | -47.9 | 82.4 | 51.5* | 14.9 | 15.8 | -51.5
O=C(Nc1ccccc1[N+](=O)[O-])C1=C(O)CCn2c1nc1ccccc12 | -0.3 | 146.7 | -7.3 | 63.0* | 48.7 | 7.3
CCCCCNC(=O)C1CC=CCC1C(=O)O (stereo unspecified) | -37.3 | 272.6*[fluorescence artefact?] | -0.8 | -1.7 | -2.4 | 0.8
O=S(=O)(c1ccc(Cl)cc1)N1c2ccccc2Oc2nc3ccccc3nc21 | 86.3* | 106.8 | 97.3* | 2.8 | -3.5 | -97.3
CCC1=NN=C(c2ccc(F)cc2)C(c2c[nH]c3ccccc23)N1O (stereo unspecified) | -6.9 | 685.7*[fluorescence artefact?] | -11.8 | 2.0 | -8.7 | 11.8
CCOc1ccccc1C(=O)Nc1ccc2nc(N3CCN(c4ncccn4)CC3)cc(C)c2c1 | 8.3 | 303.4*[fluorescence artefact?] | -26.6 | 73.3* | 35.1 | 26.6
CCOc1ccc2c(c1)C(c1ccccc1)=NNC(c1ccccc1)=N2 | -17.1 | 112.4 | 0.8 | -6.7 | -4.5 | -0.8
Oc1cccc(-c2nc3c4c(ncn3n2)-c2ccccc2CC42CCCC2)c1 | -39.9 | . | -0.6 | . | . | 0.6

Source: PubChem BioAssay (several laboratories)
